Results taken from the supplement of paper PMC3342239.
Where a name gives a salt, the structure may show the parent alone.

The compounds below were run on Saccharomyces cerevisiae (assay: fraction of cells in G1 phase (DNA content, flow cytometry); higher = more cells with unreplicated DNA (G1 delay)). Details: temperature: 30 C; YPD; BY4741 PDR5+ SNQ2+; drug added to: actively dividing cells; 4.33 h.
Procedure, shortened: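 Library drugs were added to S. cerevisiae in YPD at 30°C, with fixation after 6–7 h for sensitized JTY2953 diluted 1∶200 from overnight and given a final 20 µg/ml, 6 h for dividing JTY2953, and 4.33 h for BY4741. Ethanol-fixed cells stained with SYTOX Green were read by flow cytometry, 10,000 events each. The G1 fraction is the ratio of the Dean-Jett-Fox G1 peak area to the G1 plus G2/M areas.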

**Q.** For `C[C@@H]1CN(c2c(F)c(N)c3c(=O)c(C(=O)O)cn(C4CC4)c3c2F)C[C@H](C)N1` [Sparfloxacin] (50.9672 µM), which “fraction of cells in G1 phase” value is on record?
**A.** The value was 0.46.

**Q.** `COc1c(N2CCNC(C)C2)c(F)cc2c(=O)c(C(=O)O)cn(C3CC3)c12` (configuration not stated) [Gatifloxacin] (53.276 µM) was tested. Which “fraction of cells in G1 phase” value did it give?
**A.** The value was 0.391.

**Q.** For `Fc1ccc([C@@H]2CCNC[C@H]2COc2ccc3c(c2)OCO3)cc1` [Paroxetine HCl] (60.7211 µM), which “fraction of cells in G1 phase” value is on record?
**A.** Its value is 0.468.

**Q.** `CC[C@@]1(O)C[C@H](O[C@H]2C[C@H](N(C)C)[C@H](O[C@H]3C[C@H](O)[C@H](O[C@H]4CCC(=O)[C@H](C)O4)[C@H](C)O3)[C@H](C)O2)c2c(cc3c(c2O)C(=O)c2c(O)cccc2C3=O)[C@H]1C(=O)OC` [Aclarubicin] (24.6339 µM) was tested. Which “fraction of cells in G1 phase” value did it give?
**A.** Its value is 0.431.

Same assay, conditions: temperature: 30 C; YPD; JTY2953 pdr5 snq2 (sensitized); drug added to: actively dividing cells; 6 h

**Q.** `Clc1ccc(Nc2nnc(Cc3ccncc3)c3ccccc23)cc1` [Vatalanib] (57.6664 µM) was tested. Which “fraction of cells in G1 phase” value did it give?
**A.** The value was 0.691.

**Q.** How did the “fraction of cells in G1 phase” value turn out when `CC(C)(C)c1ccc(C(O)CCCN2CCC(C(O)(c3ccccc3)c3ccccc3)CC2)cc1` (configuration not stated) [Terfenadine] (42.4008 µM) was run?
**A.** Its value is 0.324.

**Q.** Which “fraction of cells in G1 phase” value does the source give for `Clc1ccc(C(Cn2ccnc2)OCc2csc3c(Cl)cccc23)c(Cl)c1` (configuration not stated) [Sertaconazole] (45.6852 µM) here?
**A.** Its value is 0.3.

**Q.** Which “fraction of cells in G1 phase” value does the source give for `CN1CCC[C@@H]1CCO[C@](C)(c1ccccc1)c1ccc(Cl)cc1` [Clemastine fumarate] (58.1564 µM) here?
**A.** Its value is 0.585.

**Q.** With `O=C1Nc2ccc(Cl)cc2[C@@](C#CC2CC2)(C(F)(F)F)O1` [Efavirenz] (63.355 µM) as the compound, how does the “fraction of cells in G1 phase” value read?
**A.** The value was 0.4.

**Q.** With `Clc1ccc(CCC(Cn2ccnc2)Sc2c(Cl)cccc2Cl)cc1` (configuration not stated) [Butoconazole nitrate] (42.123 µM) as the compound, how does the “fraction of cells in G1 phase” value read?
**A.** Its value is 0.478.

**Q.** Which “fraction of cells in G1 phase” value does the source give for `CC/C(=C(\c1ccccc1)c1ccc(OCCN(C)C)cc1)c1ccccc1` [Tamoxifen citrate] (53.8319 µM) here?
**A.** The value was 0.385.

**Q.** How did the “fraction of cells in G1 phase” value turn out when `CN1CCN(CCCN2c3ccccc3Sc3ccc(C(F)(F)F)cc32)CC1` [Trifluoperazine 2HCl] (41.632 µM) was run?
**A.** The value was 0.295.

**Q.** With `CCCCc1oc2ccccc2c1C(=O)c1cc(I)c(OCCN(CC)CC)c(I)c1` [Amiodarone] (30.9922 µM) as the compound, how does the “fraction of cells in G1 phase” value read?
**A.** The value was 0.388.

**Q.** With `c1ccc(-c2ccc(C(c3ccccc3)n3ccnc3)cc2)cc1` (configuration not stated) [Bifonazole] (64.4325 µM) as the compound, how does the “fraction of cells in G1 phase” value read?
**A.** Its value is 0.474.

**Q.** How did the “fraction of cells in G1 phase” value turn out when `Clc1ccc(COC(Cn2ccnc2)c2ccc(Cl)cc2Cl)c(Cl)c1` (configuration not stated) [Miconazole] (48.0611 µM) was run?
**A.** The value was 0.467.

Same assay, conditions: temperature: 30 C; YPD; JTY2953 pdr5 snq2 (sensitized); drug added to: cultures diluted from stationary phase; 6-7 h

**Q.** For `CC#C[C@]1(O)CC[C@H]2[C@@H]3CCC4=CC(=O)CCC4=C3[C@@H](c3ccc(N(C)C)cc3)C[C@@]21C` [Mifepristone] (46.5541 µM), which “fraction of cells in G1 phase” value is on record?
**A.** Its value is 0.469.

**Q.** `CC(C(=O)O)c1ccc(-c2ccccc2)c(F)c1` (configuration not stated) [Flurbiprofen] (81.8773 µM) was tested. Which “fraction of cells in G1 phase” value did it give?
**A.** The value was 0.524.

**Q.** How did the “fraction of cells in G1 phase” value turn out when `O=c1[nH]cnc2c1ncn2[C@H]1CC[C@@H](CO)O1` [Didanosine] (84.6625 µM) was run?
**A.** Its value is 0.514.

**Q.** With `CC(C)CN(C[C@@H](O)[C@H](Cc1ccccc1)NC(=O)O[C@H]1CCOC1)S(=O)(=O)c1ccc(N)cc1` [Amprenavir] (39.554 µM) as the compound, how does the “fraction of cells in G1 phase” value read?
**A.** The value was 0.472.

**Q.** How did the “fraction of cells in G1 phase” value turn out when `Clc1ccc(Nc2nnc(Cc3ccncc3)c3ccccc23)cc1` [Vatalanib] (57.6664 µM) was run?
**A.** Its value is 0.699.

**Q.** How did the “fraction of cells in G1 phase” value turn out when `C[C@@H]1CN(c2c(F)c(N)c3c(=O)c(C(=O)O)cn(C4CC4)c3c2F)C[C@H](C)N1` [Sparfloxacin] (50.9672 µM) was run?
**A.** Its value is 0.366.

**Q.** For `CC(C)(C)c1ccc(C(O)CCCN2CCC(C(O)(c3ccccc3)c3ccccc3)CC2)cc1` (configuration not stated) [Terfenadine] (42.4008 µM), which “fraction of cells in G1 phase” value is on record?
**A.** Its value is 0.776.

**Q.** With `CC(=O)OCC(CCn1cnc2cnc(N)nc21)COC(C)=O` [Famciclovir] (62.2396 µM) as the compound, how does the “fraction of cells in G1 phase” value read?
**A.** Its value is 0.505.

**Q.** `Clc1ccc(C(Cn2ccnc2)OCc2csc3c(Cl)cccc23)c(Cl)c1` (configuration not stated) [Sertaconazole] (45.6852 µM) was tested. Which “fraction of cells in G1 phase” value did it give?
**A.** The value was 0.869.

**Q.** How did the “fraction of cells in G1 phase” value turn out when `CCCCC1C(=O)N(c2ccccc2)N(c2ccccc2)C1=O` [Phenylbutazone] (64.8543 µM) was run?
**A.** The value was 0.499.

**Q.** `CN1CCC[C@@H]1CCO[C@](C)(c1ccccc1)c1ccc(Cl)cc1` [Clemastine fumarate] (58.1564 µM) was tested. Which “fraction of cells in G1 phase” value did it give?
**A.** Its value is 0.66.

**Q.** `COc1c(C)c2c(c(O)c1C/C=C(\C)CCC(=O)O)C(=O)OC2` [Mycophenolic acid] (62.4326 µM) was tested. Which “fraction of cells in G1 phase” value did it give?
**A.** Its value is 0.54.

**Q.** For `O=C1CC2(CCCC2)CC(=O)N1CCCCN1CCN(c2ncccn2)CC1` [Buspirone HCl] (51.8789 µM), which “fraction of cells in G1 phase” value is on record?
**A.** The value was 0.499.

**Q.** With `CC(=O)O[C@]1(C(C)=O)CC[C@H]2[C@@H]3C=C(C)C4=CC(=O)CC[C@]4(C)[C@H]3CC[C@@]21C` [Megestrol acetate] (52.0129 µM) as the compound, how does the “fraction of cells in G1 phase” value read?
**A.** Its value is 0.575.

**Q.** `C[C@H](CCC(=O)NCCS(=O)(=O)O)[C@H]1CC[C@H]2[C@@H]3[C@H](O)C[C@@H]4C[C@H](O)CC[C@]4(C)[C@H]3C[C@H](O)[C@]12C` [Taurocholic acid, sodium salt hydrate] (38.7811 µM) was tested. Which “fraction of cells in G1 phase” value did it give?
**A.** The value was 0.491.

**Q.** With `COc1ncnc(NS(=O)(=O)c2ccc(N)cc2)c1OC` [Sulfadoxine] (64.4467 µM) as the compound, how does the “fraction of cells in G1 phase” value read?
**A.** The value was 0.474.

**Q.** For `Nc1ccc(O)c(C(=O)O)c1` [5-aminosalicylic acid] (130.601 µM), which “fraction of cells in G1 phase” value is on record?
**A.** The value was 0.48.

**Q.** Which “fraction of cells in G1 phase” value does the source give for `CC(=O)O[C@]1(C(C)=O)CC[C@H]2[C@@H]3C=C(Cl)C4=CC(=O)CC[C@]4(C)[C@H]3CC[C@@]21C` [Chlormadinone acetate] (44.5442 µM) here?
**A.** Its value is 0.577.

**Q.** Which “fraction of cells in G1 phase” value does the source give for `Nc1ccn([C@@H]2O[C@H](CO)[C@@H](O)[C@@H]2O)c(=O)n1` [Cytarabine] (82.2297 µM) here?
**A.** The value was 0.477.

**Q.** How did the “fraction of cells in G1 phase” value turn out when `COc1c(N2CCNC(C)C2)c(F)cc2c(=O)c(C(=O)O)cn(C3CC3)c12` (configuration not stated) [Gatifloxacin] (53.276 µM) was run?
**A.** Its value is 0.335.

**Q.** For `O=C1Nc2ccc(Cl)cc2[C@@](C#CC2CC2)(C(F)(F)F)O1` [Efavirenz] (63.355 µM), which “fraction of cells in G1 phase” value is on record?
**A.** Its value is 0.879.

**Q.** Which “fraction of cells in G1 phase” value does the source give for `Clc1ccc(CCC(Cn2ccnc2)Sc2c(Cl)cccc2Cl)cc1` (configuration not stated) [Butoconazole nitrate] (42.123 µM) here?
**A.** Its value is 0.904.

**Q.** How did the “fraction of cells in G1 phase” value turn out when `Fc1ccc([C@@H]2CCNC[C@H]2COc2ccc3c(c2)OCO3)cc1` [Paroxetine HCl] (60.7211 µM) was run?
**A.** The value was 0.387.

**Q.** Which “fraction of cells in G1 phase” value does the source give for `CC/C(=C(\c1ccccc1)c1ccc(OCCN(C)C)cc1)c1ccccc1` [Tamoxifen citrate] (53.8319 µM) here?
**A.** The value was 0.896.

**Q.** How did the “fraction of cells in G1 phase” value turn out when `CN1CCN(CCCN2c3ccccc3Sc3ccc(C(F)(F)F)cc32)CC1` [Trifluoperazine 2HCl] (41.632 µM) was run?
**A.** The value was 0.873.

**Q.** For `CC[C@@]1(O)C[C@H](O[C@H]2C[C@H](N(C)C)[C@H](O[C@H]3C[C@H](O)[C@H](O[C@H]4CCC(=O)[C@H](C)O4)[C@H](C)O3)[C@H](C)O2)c2c(cc3c(c2O)C(=O)c2c(O)cccc2C3=O)[C@H]1C(=O)OC` [Aclarubicin] (24.6339 µM), which “fraction of cells in G1 phase” value is on record?
**A.** The value was 0.364.

**Q.** How did the “fraction of cells in G1 phase” value turn out when `CC(=O)OCC(=O)[C@@]1(O)CC[C@H]2[C@@H]3CCC4=CC(=O)CC[C@]4(C)[C@H]3[C@@H](O)C[C@@]21C` [Hydrocortisone 21-acetate] (49.4428 µM) was run?
**A.** The value was 0.494.

**Q.** Which “fraction of cells in G1 phase” value does the source give for `CN(C)CC/C=C1/c2ccccc2COc2ccc(CC(=O)O)cc21` [Olopatadine] (59.2729 µM) here?
**A.** Its value is 0.431.

**Q.** With `CCCCc1oc2ccccc2c1C(=O)c1cc(I)c(OCCN(CC)CC)c(I)c1` [Amiodarone] (30.9922 µM) as the compound, how does the “fraction of cells in G1 phase” value read?
**A.** The value was 0.868.

**Q.** With `c1ccc(-c2ccc(C(c3ccccc3)n3ccnc3)cc2)cc1` (configuration not stated) [Bifonazole] (64.4325 µM) as the compound, how does the “fraction of cells in G1 phase” value read?
**A.** Its value is 0.758.

**Q.** How did the “fraction of cells in G1 phase” value turn out when `Clc1ccc(COC(Cn2ccnc2)c2ccc(Cl)cc2Cl)c(Cl)c1` (configuration not stated) [Miconazole] (48.0611 µM) was run?
**A.** Its value is 0.869.

**Q.** How did the “fraction of cells in G1 phase” value turn out when `N=c1nc(N2CCCCC2)cc(N)n1O` [Minoxidil] (95.5782 µM) was run?
**A.** The value was 0.522.

**Q.** For `CCC[C@@H]1C[C@@H](C(=O)N[C@@H]([C@H]2O[C@H](SC)[C@H](O)[C@@H](O)[C@H]2O)[C@H](C)Cl)N(C)C1` [Clindamycin HCl] (47.0598 µM), which “fraction of cells in G1 phase” value is on record?
**A.** Its value is 0.505.

**Q.** `NS(=O)(=O)Cc1noc2ccccc12` [Zonisamide] (94.238 µM) was tested. Which “fraction of cells in G1 phase” value did it give?
**A.** Its value is 0.51.

**Q.** `CCN(CC)CCCC(C)Nc1c2ccc(Cl)cc2nc2ccc(OC)cc12` (configuration not stated) [Quinacrine 2HCl dihydrate] (50.004 µM) was tested. Which “fraction of cells in G1 phase” value did it give?
**A.** Its value is 0.529.

**Q.** For `COc1ccc2c(c1)c(CC(=O)OCC(=O)O)c(C)n2C(=O)c1ccc(Cl)cc1` [Acemetacin] (48.0961 µM), which “fraction of cells in G1 phase” value is on record?
**A.** Its value is 0.489.

**Q.** `CN1[C@@H]2CC[C@H]1C[C@@H](OC(=O)c1c[nH]c3ccccc13)C2` [Tropisetron HCl] (70.3331 µM) was tested. Which “fraction of cells in G1 phase” value did it give?
**A.** Its value is 0.469.
